Assay outcomes as filed in PubChem BioAssay.
Most compounds without a hit are left out; they make up all but 3.1% or so of the library.
miR-122 sensor: miR-122 Renilla sensor signal increase in Huh7, primary screen, miR-122 inhibitor project, cell-based, single point, plate reader | Huh7 miR-122 Renilla luciferase sensor, 48 h; neutral wells = 0, positive control = 100 | activation (reporter increase), % at 12.5 µM | 340,000 compounds, 0.3% hits | AID 602342, 2012;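 active means mean replicate activation score at least 90 and every replicate individually at or above 90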;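 further: higher luciferase means less miR-122 activity so hits act as miR-122 inhibitors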
PAX8 reporter: inhibitors of PAX8-driven TPO luciferase reporter, primary screen, RMG-I cells, single concentration. AID 652154, 2013. SteadyGlo, 24 h. inhibition, % at 12.6 µM. 360,000 compounds, 1.2% hits;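 active means mean replicate inhibition at least 60% with every replicate also reaching 60%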;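 further: luciferase light reporting Pax8 driven TPO promoter activity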
EWS-Fli inh: EWS/Fli-driven NR0B1 reporter inhibitors, primary screen, A673 cells, NR0B1 luciferase, luminescence, MLPCN library. viability-normalised. inhibition, % at 12.6 µM. 350,000 compounds, 0.67% hits. AID 651661, 2012;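 active means mean inhibition of at least 50% after viability correction, with every replicate also passing that limit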;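 further: firefly luciferase signal divided by Alamar Blue viability fluorescence both relative to DMSO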
Env fusion inh: inhibitors of HIV-1 Env-driven cell-cell fusion, primary screen, HeLa-JRFL effector, CEM21 target cells, luciferase; inhibition, % at 12.3 µM; 360,000 compounds, 1.1% hits;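 active means mean replicate inhibition score of at least 50 and every replicate individually at or above 50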
Statin myotox sup: suppressors of statin myotoxicity in C2C12 myotubes, primary screen, cell-based, single point, plate reader; rescue of ATP level, % at 7.49 µM; 330,000 compounds, 0.78% hits; AID 602340, 2012; C2C12 myotubes + simvastatin, ATP luminescence, 48 h; scaled: DMSO 0, geranylgeraniol control 100;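 active means mean ATP rescue above about 67%, or every replicate alone reaching that limit, limit read from the data, passing the limit was not always enough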;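 further: myotubes were challenged with 10 µM simvastatin during compound exposure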
INS-1E GSIS act: GLuc luminescence reporter in INS-1E cells, primary screen for activators of glucose-dependent secretion of insulin; INS-1E GLuc reporter insulin secretion, 2-3 h; activation, % at 16.6 µM; 370,000 compounds, 0.61% hits;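 active means lowest replicate activation of at least 40%, so every replicate reaches that level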
Of the large screens only hits and unclear results are named; the others gave an inactive call; ! = not active in a repeat; [ ] = another dose, or the depositor's remark.

Cc1ccc(S(=O)(=O)NNC(=O)c2snnc2C)cc1	Statin myotox sup 128.0 (no result: EWS-Fli inh, INS-1E GSIS act)
CSc1ccccc1NC(=O)COc1ccc(Cl)cc1Cl	none
C[C@H](O)C#Cc1cnc2c(c1)C(=O)N([C@H](C)CO)C[C@H](C)[C@@H](CN(C)C(=O)Cc1ccccn1)O2	none (no result: PAX8 reporter)
CC1(C(=O)NS(=O)(=O)c2ccccc2Cl)CCN1C(=O)C1(c2ccccc2)CCCC1 (stereo not drawn)	INS-1E GSIS act 92.2 (no result: miR-122 sensor)
O=C1C=CCCN1S(=O)(=O)/C=C/c1ccccc1	PAX8 reporter 89, EWS-Fli inh 62 (no result: miR-122 sensor, Statin myotox sup, INS-1E GSIS act)
C[C@@H]1CN([C@@H](C)CO)S(=O)(=O)c2ccc(C#CC3CCCC3)cc2O[C@H]1CN(C)Cc1cccnc1	PAX8 reporter 84
CCn1c(Oc2ccccc2F)nc2c1c(=O)n(C)c(=O)n2C	Env fusion inh 58
CCN(CC)c1ccc(NC(=O)c2cnccn2)cc1S(=O)(=O)Nc1ccc(OC)cc1	miR-122 sensor 123 (no result: EWS-Fli inh, Statin myotox sup)
O=C(CSc1nnc2n1CCCCC2)NCc1ccccc1	Env fusion inh 58 (no result: INS-1E GSIS act)
CCCNC(=O)c1cc2ccccc2c(=O)o1	none (no result: Statin myotox sup, INS-1E GSIS act)
O=C(OCC(=O)N1CCN(c2ccccc2)CC1)c1cccc([N+](=O)[O-])c1	Env fusion inh 71.2 (no result: miR-122 sensor)
COc1ccccc1/C=C/CN1CCCC(CCC(=O)NCc2ccc(F)c(F)c2)C1 (stereo not drawn)	Env fusion inh 63 (no result: Statin myotox sup)
C[C@H](CO)N1C[C@H](C)[C@H](CN(C)CC2CCOCC2)Oc2ncc(C#Cc3ccncc3)cc2C1=O	none (no result: PAX8 reporter, INS-1E GSIS act)
CC(=O)/C(=C/c1ccccc1)C(=O)Nc1ccccc1C	none
NC(=S)NN=Cc1cc(-c2cccc(N)c2)ccn1	PAX8 reporter 94 (no result: Env fusion inh, INS-1E GSIS act)
C[C@H](CO)N1C[C@H](C)[C@H](CN(C)S(=O)(=O)c2cccs2)Oc2ccc(NS(C)(=O)=O)cc2C1=O	none (no result: PAX8 reporter, Env fusion inh)
O=C(Nc1ccc(F)cc1)Nc1ccc(N2CCCC2)c(S(=O)(=O)Nc2ccccc2Cl)c1	PAX8 reporter 88 (no result: miR-122 sensor, Statin myotox sup, INS-1E GSIS act)
Cc1nnc(N2CCCC(C(=O)NCc3ccccc3F)C2)c2nn(-c3ccccc3)c(C)c12 (stereo not drawn)	none (no result: miR-122 sensor)
Cc1ccc(S(=O)(=O)N(C)C[C@@H]2Oc3ccc(NS(=O)(=O)c4ccc(Cl)cc4)cc3C(=O)N([C@@H](C)CO)C[C@H]2C)cc1	Env fusion inh 64[16.7 µM] (no result: PAX8 reporter)
COc1ccc(C)cc1S(=O)(=O)N1CCC(C(=O)NCCC2=CCCCC2)CC1	none (no result: PAX8 reporter, EWS-Fli inh, INS-1E GSIS act)
O=C(/C=C/c1ccc(Cl)cc1Cl)N1CCN(c2ccccc2[N+](=O)[O-])CC1	PAX8 reporter 119 (no result: Env fusion inh, Statin myotox sup)
CC(C)NC(=O)Nc1ccc2c(c1)CC(=O)N([C@H](C)CO)C[C@H](C)[C@@H](CN(C)Cc1ccc3c(c1)OCO3)O2	none (no result: EWS-Fli inh)
CC1(C(=O)NCc2ccc(F)c(F)c2)Cc2c(-c3ccccc3)ccnc2O1 (stereo not drawn)	none (no result: PAX8 reporter, EWS-Fli inh, Env fusion inh, INS-1E GSIS act)
CCCCOCC1CN(CCCC)S(=O)(=O)c2c(Oc3ccc(C(C)C)cc3)cccc2O1 (stereo not drawn)	none (no result: miR-122 sensor, Statin myotox sup)
O=C(Cc1ccccn1)N[C@H]1CC[C@@H](CCn2cc(-c3ccccc3)nn2)O[C@@H]1CO	none
CC1=CN2C(=N)/C(=C/c3cn(CCCOc4ccccc4C)c4ccccc34)C(=O)N=C2S1	INS-1E GSIS act 47 (no result: EWS-Fli inh, Statin myotox sup)
COc1cc(-c2cc(OC)c(O)c(OC)c2)cc(OC)c1O	Env fusion inh 78 (no result: miR-122 sensor, PAX8 reporter)
COC(=O)c1sccc1NC(=O)COc1ccc(C)cc1	none
COc1cccc(NC(=O)N[C@H]2C=C[C@@H](CC(=O)N3CCCCC3)O[C@@H]2CO)c1	none (no result: miR-122 sensor)
C[C@@H]1CN([C@@H](C)CO)C(=O)c2cc(C3=CCCC3)cnc2O[C@H]1CN(C)Cc1ccccc1	none (no result: PAX8 reporter)
C[C@H]1CN([C@@H](C)CO)C(=O)c2cc(NS(=O)(=O)c3ccc(F)cc3)ccc2O[C@H]1CN(C)S(=O)(=O)c1ccc(F)cc1	Env fusion inh 58[16.7 µM]
COc1ccc(NC(=O)N(C)C[C@H]2Oc3ccc(NS(=O)(=O)c4ccc(C)cc4)cc3C(=O)N([C@H](C)CO)C[C@H]2C)cc1	none
C[n+]1ccc(/C=N/Nc2nc(Cl)c(C#N)c(Cl)c2Cl)cc1	PAX8 reporter 63.1
Cc1cccc(S(=O)(=O)N[C@@H]2CC[C@@H](CCNC(=O)CCN3CCCCC3)O[C@H]2CO)c1	none (no result: miR-122 sensor)
C[C@H](CO)N1C[C@H](C)[C@@H](CN(C)Cc2ccc(Oc3ccccc3)cc2)Oc2ccc(NC(=O)NC3CCCCC3)cc2CC1=O	none
COc1cccc(-n2c([S-])c(C(=O)Nc3ccc(S(=O)(=O)N4CCOCC4)cc3)[n+]3cc(C(N)=O)ccc23)c1	INS-1E GSIS act 45
CCCCCCOc1ccc(/C(C)=N/NC2=NCCN2)cc1[N+](=O)[O-]	EWS-Fli inh 59 (no result: miR-122 sensor, Statin myotox sup)
CCOc1ccc(/C=C2\SC(=S)N(NS(=O)(=O)c3ccc(C)cc3)C2=O)cc1OC	INS-1E GSIS act 41.9 (no result: Statin myotox sup)
O=C(CCCc1ccccc1)c1ccc2c(c1)OCCO2	EWS-Fli inh 86 (no result: PAX8 reporter, Env fusion inh)
COc1ccc(-n2c(-c3ccc(Cl)cc3)c[n+]3c2CCc2ccccc2-3)cc1	PAX8 reporter 94
CO[C@H]1CN(C)C(=O)c2cccc(C#N)c2OC[C@@H]2O[C@@H](CC[C@H]2OC)CCN(C)C(=O)[C@H]1C	none (no result: miR-122 sensor)
CO[C@@H]1CN(C)C(=O)c2ccc(NS(=O)(=O)c3ccccc3F)cc2OC[C@@H](C)N(S(C)(=O)=O)C[C@H]1C	none
O=C(COc1ccc2ccccc2c1)NNC(=O)Cc1ccccc1	none (no result: INS-1E GSIS act)
CC1(C)CC(N2CCOCC2)=CC(=[N+]2CCOCC2)C1	none (no result: miR-122 sensor, Statin myotox sup)
Cc1ccccc1S(=O)(=O)N1C[C@H](O)COC[C@H]2O[C@@H](CC(=O)NCc3ccccc3Cl)CC[C@@H]21	Env fusion inh 57[16.7 µM]
CCc1cc(C(=O)N/N=C/c2ccc(O)cc2O)c2ccccc2n1	PAX8 reporter 67 (no result: EWS-Fli inh)
COc1ccc(CCNc2oc(-c3cccc4ccccc34)nc2P(=O)(OC)OC)cc1OC	Env fusion inh 69 (no result: EWS-Fli inh)
C[C@H]1CN([C@@H](C)CO)S(=O)(=O)c2ccc(C#CC3CCCC3)cc2O[C@H]1CN(C)Cc1cccnc1	none
COc1ccc(S(=O)(=O)Nc2ccc3c(c2)CC(=O)N([C@@H](C)CO)C[C@H](C)[C@@H](CN(C)Cc2ccc(C(F)(F)F)cc2)O3)cc1	PAX8 reporter 83, Statin myotox sup inconclusive
CCOC(=O)c1nn(-c2ccccc2)c2nc(Nc3ccccc3)cc(=O)n12	INS-1E GSIS act 78 (no result: PAX8 reporter, EWS-Fli inh, Env fusion inh, Statin myotox sup)
